In the supplement of paper PMC6555819 one finds PBM binding z-score data, which are given here for seven sequences.

Holding throughout (assay): PBM binding z-score (relative to random genomic background probes); higher = stronger binding; sequences stand for … in GC…GCGATTGACAGCGTAGAATGAAGG
For assay [1], the system named is FXR:RXRa (NR concentration 270 nM, RXRa partner concentration 90 nM). The method, boiled down: (§1)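 Binding buffer was PBS pH 7.4 with 2% milk, 0.02% Triton X-100, 1 mM DTT, 0.2 mg/mL BSA and 0.4 mg/ml salmon testes DNA. In it, ligand-free nuclear receptor dimers were incubated 1 h on custom Agilent 4×180K protein-binding microarrays carrying double-stranded probes. Antibodies against each partner (one per run) detected binding, and z-scores were calculated against random background probes after regression normalization of scanned fluorescence.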

Assay [2] concerns LXRa:RXRa (NR concentration 270 nM, RXRa partner concentration 90 nM). The method, boiled down:
as §1

Assay [3] deals with LXRa homodimer (NR concentration 270 nM). The procedure, abridged:
as §1

The subject of assay [4] is LXRb:RXRa (NR concentration 270 nM, RXRa partner concentration 90 nM). The method, boiled down:
as §1

Assay [5] deals with LXRb homodimer (NR concentration 270 nM). The procedure, abridged:
as §1

For assay [6], the system named is PPARa:RXRa (NR concentration 270 nM, RXRa partner concentration 90 nM). The method, boiled down: as §1
Assay [7] relates to PPARg:RXRa (NR concentration 180 nM, RXRa partner concentration 90 nM). The method, boiled down:
as §1

Assay [8] has as its system PPARg:RXRa 270nM:90nM, anti-RXR (NR concentration 270 nM, RXRa partner concentration 90 nM). The procedure, abridged: as §1
The subject of assay [9] is PPARg:RXRa 30nM:10nM, anti-RXR (NR concentration 30 nM, RXRa partner concentration 10 nM). The method, boiled down:
as §1

In assay [10] the test system is PPARg:RXRa 90nM:30nM, anti-RXR (NR concentration 90 nM, RXRa partner concentration 30 nM). The procedure, abridged:
as §1

For assay [11], the system named is PPARg:RXRa DBDmut IVT, anti-RXR (DBD mutation: RXRa K156A/R161A, NR concentration 270 nM, RXRa partner concentration 90 nM). The method, boiled down: as §1
Assay [12] deals with PPARg:RXRa IVT, anti-PPARg (NR concentration 270 nM, RXRa partner concentration 90 nM). The procedure, abridged:
as §1

The test system of assay [13] is PPARg DBDmut:RXRa IVT, anti-PPARg (DBD mutation: PPARg1 K132A/R137A, NR concentration 270 nM, RXRa partner concentration 90 nM). The procedure, abridged: as §1
In assay [14] the test system is PPARg DBDmut IVT, anti-PPARg (DBD mutation: PPARg1 K132A/R137A, NR concentration 270 nM). The procedure, abridged:
as §1

Assay [15] concerns PPARg homodimer (NR concentration 180 nM). The method, boiled down:
as §1

In assay [16] the test system is PXR:RXRa (NR concentration 270 nM, RXRa partner concentration 90 nM). The method, boiled down:
as §1

Assay [17] deals with PXR homodimer (NR concentration 270 nM). The method, boiled down:
as §1

Assay [18] deals with RARa:RXR (NR concentration 270 nM, RXRa partner concentration 90 nM). The method, boiled down: as §1
Assay [19] concerns RARa homodimer (NR concentration 270 nM). The method, boiled down: as §1
The test system of assay [20] is RARb:RXRa (NR concentration 270 nM, RXRa partner concentration 90 nM). The procedure, abridged:
as §1

As to AGAACGAGGGAAATGAGTTGATAGCACGGGTGGC, the PBM binding z-score in [1] is -0.469; in assay [2], -0.525; in assay [3] it was -0.561; in [4], -0.828; in assay [5] it was -0.449; in [6], -0.481. In addition, the PBM binding z-score in assay [7] was 0.813; in [8] it was -0.497; in assay [9], -0.0468; in [10], -0.319; in assay [11], -0.231; in assay [12], -0.564. Besides, the PBM binding z-score is 0.432 in assay [13]; -0.941 in assay [14]; -0.441 in [15]; -0.411 in assay [16]; 0.0651 in [17]; -0.474 in assay [18]. Further, the PBM binding z-score in assay [19] is -0.0061; in assay [20], -0.45.

Consider GTACCAAGGTGAATAAGTCGTTGATGAGTAGGCG, for which the PBM binding z-score was 0.544 in [1]; 0.243 in assay [2]; -0.143 in [3]; -0.0627 in [4]; -0.489 in assay [5]; 0.853 in [6]. The PBM binding z-score was 0.832 in assay [7]; 0.279 in [8]; 0.154 in assay [9]; -0.268 in assay [10]; 1.47 in [11]; 1.77 in [12]. In addition, the PBM binding z-score in [13] was -0.113; in [14], 0.912; in [15], 0.706; in assay [16], -0.129; in assay [17], 0.166; in [18] it was 0.233. Besides, the PBM binding z-score in assay [19] turned out to be 0.8; in [20] it was 1.27.

Turning to GCGACTGGGGCATCATCAGGTTACCATAACTTAA, the PBM binding z-score is 0.261 in assay [1]; 0.0527 in assay [2]; 0.169 in [3]; 1.57 in [4]; -0.509 in assay [5]; 1.46 in assay [6]. Further, the PBM binding z-score in assay [7] was 1.1; in assay [8] it was 0.894; in assay [9], -0.0999; in [10] it was 0.381; in assay [11] it was 4.15; in assay [12] it was 3.3. For the same sequence, the PBM binding z-score in assay [13] was -0.137; in assay [14], -0.42; in assay [15], 0.121; in [16], 0.266; in [17], -0.0234; in assay [18] it was 1.05. The PBM binding z-score in [19] is -0.63; in [20], 0.767.

As for ATCGCTAGGTAACCAAGTTCAGTGAATGCCGAAC, the PBM binding z-score in assay [1] is -0.315; in assay [2] it was 0.156; in assay [3], -0.0176; in assay [4] it was -0.126; in [5] it was -0.754; in [6], 0.318. Also, the PBM binding z-score in [7] was -0.0825; in [8], -0.186; in [9] it was -0.453; in assay [10] it was -0.0897; in assay [11] it was -0.05; in [12] it was 0.465. Besides, the PBM binding z-score in assay [13] is -0.411; in assay [14] it was -0.436; in [15], -0.86; in [16] it was 1.57; in assay [17], 1.12; in [18], 0.267. In addition, the figures for the PBM binding z-score in [19] and in [20] were -0.716 and 0.753, respectively.

As to ATCTCTGGGTAAAGATAGTTCAGTGAATGCAAAT, the PBM binding z-score is -0.122 in [1]; 3.7 in assay [2]; 0.422 in [3]; 0.738 in assay [4]; 0.449 in assay [5]; 0.473 in assay [6]. Besides, the PBM binding z-score came to 0.419 in [7]; 0.54 in assay [8]; 0.327 in [9]; 0.434 in assay [10]; 1.83 in assay [11]; 1.65 in [12]. The PBM binding z-score stood at 1.05 in assay [13]; 1.76 in assay [14]; 0.681 in [15]; 1.17 in assay [16]; 0.829 in [17]; 0.549 in assay [18]. Also, the results for the PBM binding z-score in assay [19] and in assay [20] were 1.1 and 0.828, respectively.

For the sequence TAGCCTAGGTCATGCGGGCGAGTATAGTGTCGGC, the PBM binding z-score in [1] is 3.79; in assay [2], 2.5; in [3], 0.369; in [4] it was 1.21; in [5] it was -0.906; in assay [6], 3.32. The PBM binding z-score in assay [7] was 2.45; in assay [8], 2.08; in [9], -0.413; in assay [10] it was 1.37; in [11], 1.54; in assay [12], 2.78. Further, the PBM binding z-score was -0.28 in assay [13]; -1 in assay [14]; 0.366 in [15]; 0.704 in assay [16]; -0.37 in assay [17]; 1.97 in [18]. For the same sequence, the PBM binding z-score is -0.358 in assay [19] and 3.54 in assay [20].

Regarding TAGCCCAGGTCAGATCGGGCCAGTATACGCTATA, the PBM binding z-score in [1] is 2.34; in assay [2], 1.3; in [3] it was -0.26; in assay [4] it was 0.735; in [5] it was -0.412; in assay [6], 1.86. Moreover, the PBM binding z-score was 0.632 in assay [7]; 0.728 in assay [8]; -0.392 in assay [9]; -0.038 in [10]; -0.572 in assay [11]; 1.18 in assay [12]. For the same sequence, the PBM binding z-score is -0.255 in assay [13]; -0.724 in assay [14]; -0.165 in assay [15]; 1.48 in assay [16]; -0.562 in assay [17]; 1.11 in assay [18]. Moreover, the PBM binding z-score in assay [19] was -0.626; in [20], 2.91.
